DT40 TDP1 no CPT = qHTS for Inhibitors of human tyrosyl-DNA phosphodiesterase 1 (TDP1): qHTS in cells in absence of CPT; DT40 Tdp1-/- hTDP1 cells, no CPT, ATP luminescence, 48 h; AID 686978, 2013; Potency, µM (highest dose often 46.2 µM), inactives show at the top dose activity change, negative = growth inhibition, most hits filed as inhibitors; 15% of 420,000 active; further: on the % scale 0 is the no-effect control and ±100 the full control effect; nearly all actives have a fitted effect of over 55% in size
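Growth of hTDP1-complemented DT40 Tdp1-knockout cells is measured by ATP luminescence after at least 48 hr compound exposure at 37 °C, with DMSO substituting for the 20 nM CPT used in the parallel screen.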
DT40 TDP1 CPT = DT40-hTDP1 cell growth loss with CPT. 12% of 420,000 active. Potency, µM (doses to about 46.2 µM), for the others: at the highest dose activity change, negative = growth inhibition, actives largely listed as inhibitors. chicken DT40 Tdp1-/-;hTDP1 cells + 20 nM CPT, ATP luminescence, 48 h; further: on the % scale 0 is the no-effect control and ±100 the full control effect; nearly all actives have a fitted effect of over 55% in size
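Chicken DT40 Tdp1-/- cells complemented with human TDP1, 400 cells/well, exposed to compounds plus 20 nM camptothecin for at least 48 h at 37 C; viability read as ATP content by CellTiter-Glo luminescence.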
ATXN2 expr inh = reduces ATXN2 reporter expression in HEK-293 cells | HEK-293 ATXN2-luciferase reporter, luminescence, 24 h | Potency, µM (titrated, usually from 57 µM), for inactives: top-dose activity change, negative = inhibition, actives largely listed as inhibitors | 0.72% of 360,000 active | AID 1745845; further: on the % scale 0 is the no-effect control and ±100 the full control effect; nearly all actives have a fitted effect of over 55% in size
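ATXN2-luciferase reporter cells (luciferase flanked by upstream and downstream ATXN2 gene portions) were treated 24 h at 37 °C with compounds at up to 57 uM. SteadyGlo luminescence gave expression; GF-AFC fluorescence gave viability.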
S2 tox = reduces viability in counter-screen for ATXN expression inhibitors | Potency, µM (doses to about 56.7 µM), hits mostly cytotoxic | 0.49% of 400,000 active | S2 cells (HEK-293 line with an ATXN2-luciferase reporter) viability, CellTiter-Fluor protease fluorescence, 24 h; further: nearly all actives have a fitted effect of over 40% in size
HepG2 viability = kills HepG2 cells in TGF-b inhibitor counter-screen. HepG2 CAGA-GFP viability, ATP luminescence, 18 h. Potency, µM (series often up to 46.1 µM), inactives show top-dose activity change, negative = cytotoxicity, actives largely listed as cytotoxic. 0.76% of 410,000 active
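CellTiter-Glo luminescence gave cytotoxicity after 18 hours at 37 degrees C. The cells were HepG2 CAGA-GFP in 1% FBS DMEM, stimulated with 500 pg/mL TGF-beta after compound addition. %Activity was normalised to no-cell wells (complete cell-killing) and DMSO (no toxicity), and curves were fitted and classified.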
TGFb SMAD3 inh = blocks TGF-b signaling. 1.2% of 410,000 active. Potency, µM (highest dose often 46.1 µM), inactives show at the highest dose activity, negative = inhibition, actives largely listed as inhibitors. AID 588855. HepG2 CAGA-GFP TGF-b/SMAD3 reporter, GFP fluorescence, 18 h; TGF-beta stimulated, 500 pg/mL final; further: on the % scale 0 is the no-effect control and ±100 the full control effect; nearly all actives have a fitted effect of over 65% in size
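First, reporter cells (HEPG2 CAGA-GFP) rested 2 h at 37 degrees C. Next, compounds were pinned in and TGF-beta added to 500 pg/mL final. After 18 h, GFP was imaged per cell and summed per well.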
Numbers without * were called inactive; i = inactive; ? = inconclusive; . = not tested or not shown; [ ] = remark or other dose. Shown are actives, neighbours in structure and some others; about 17% of the full set was active somewhere. The call rests on the fitted dose curve; in most records, active means well fitted curve in the direction sought with a large enough effect; inconclusive means small, poorly fitted or top-dose-only effect, or another doubt; inactive means no such curve, though single readings can be large; an effect the other way counts as inactive or inconclusive. Potency means the concentration at half of the fitted maximal effect.

SMILES | DT40 TDP1 no CPT | DT40 TDP1 CPT | ATXN2 expr inh | S2 tox | HepG2 viability | TGFb SMAD3 inh
CCCCON1C(=O)c2cccc3cccc(c23)C1=O | ? | 11.9% | . | ? | -21.6% | -3.2%
CSc1nc(N(C)NC(=O)c2ccccc2)c2ccccc2n1 | 0.517µM* | 0.581µM* | -19.4% | ? | 3.3% | -7.3%
NC(=O)C1(C(N)=O)OC1c1ccccc1 (stereo not given) | -2.0% | 1.8% | . | i | 33.2% | 10.7%
COc1cccc(NC(=S)N2CCN(Cc3ccccc3)CC2)c1 | -28.0% | -11.3% | ? | i | -6.2% | -9.8%
COc1cc(=O)n2c(c1C(=O)N(C)Cc1nonc1C)CCN(Cc1ccccc1Cl)CC2 | -2.9% | 4.8%[9.04 µM] | . | i | . | .
O=C(N[C@@H](CO)C(=O)NCc1ccccc1)c1ccc(C(F)(F)F)cc1 | 1.9% | -3.8% | 6.6% | i | -1.7% | -2.3%
CC1CC(C)CN(c2ccc([N+](=O)[O-])nc2)C1 (stereo not given) | -6.3% | 8.1% | -3.5% | 11.9µM* | -24.1% | -7.3%
Cc1nnc(-c2ccc(Oc3ccc(Cl)cc3)c([N+](=O)[O-])c2)o1 | 23.1µM* | ? | -4.9% | i | -28.7% | -2.6%
O=C(NCc1ccc(OC(F)(F)F)cc1)C1CC2Cn3c(nc4ccccc43)C2N1c1ccccc1 (stereo not given) | ? | ? | 6.4% | i | 1.2% | -15.4%
CNc1nc(SC)nc2ccccc12 | ? | -3.9% | -28.6% | i | 0.0% | -6.1%
CCC(=O)Nc1ccc2nc(SCCOc3ccc(C)cc3OC)sc2c1 | 14.6µM* | ? | -6.5% | ? | -14.4% | -1.3%
CCOc1cc(/C=C2\N=C(SC)SC2=O)cc([N+](=O)[O-])c1OC(C)=O | ? | 18.4µM* | -8.5% | i | 1.5% | -2.0%
Cc1ccc(NC(=O)c2ccccc2O)cc1 | ? | ? | 78.7% | i | -44.7% | ?
COCCCn1c(C)cc(C(=O)COC(=O)C23CC4CC(CC(O)(C4)C2)C3)c1C | ? | 3.4% | 2.0% | ? | -6.8% | 21.2%
CCOC(=O)c1cc(C(=O)n2cc(Cl)cn2)nn1C | -16.9% | -12.8% | -1.0% | i | 1.1% | 8.0%
CC(=O)c1ccc(NC(=O)C(C)N2CCN(C/C=C/c3ccccc3)CC2)cc1 (stereo not given) | ? | -15.6% | -4.0% | i | 12.0% | 19.9%
CCn1cc(C(=O)NCCCOC(C)C)c(=O)c2cc(S(=O)(=O)N3CCOCC3)ccc21 | ? | -26.1% | 9.0% | i | -8.8% | 2.2%
Cc1ccc2[nH]c(CSc3nnc(COc4ccccc4C)n3C)cc(=O)c2c1 | 14.6µM* | 18.4µM* | -13.5% | i | -1.9% | -23.5%
N#C/C(=C/c1ccc(N2CCCC2)c([N+](=O)[O-])c1)c1nc2ccccc2[nH]1 | 14.6µM* | 13µM* | . | . | -19.0% | 32.1%
CCc1ccc(S(=O)(=O)c2nnn3c2nc(NC(C)C)c2sccc23)cc1 | ? | 20.6µM* | . | . | -1.1% | 35.8%
COc1ccc(NC(=O)Nc2nnc(N3CCCCC3C)s2)cc1OC (stereo not given) | -20.3% | 4.9% | 14.3% | i | 1.4% | 5.7%
COc1cccc(CNC(=O)CCc2c(C)c3cc4c(C)coc4cc3oc2=O)c1 | 16.4µM* | 13µM* | -7.7% | i | -5.3% | 3.9%
O=[N+]([O-])c1cccc(COc2ccccc2CN2CCCC2)c1 | -23.7% | -22.1% | -1.9% | i | -7.7% | -0.2%
